This note sets out measurements from PubChem BioAssay (NCATS).

Values joined by “and” are separate entries in the source; they are usually repeats but may differ in a detail not shown here. Equal entries are not always repeated. Records with an inconclusive call do not appear. A number with no mark means an inactive call. Active and inactive are the calls of the source. The call rests on the fitted dose curve; in most records, active means well fitted curve in the direction sought with a large enough effect; inconclusive means small, poorly fitted or top-dose-only effect, or another doubt; inactive means no such curve, though single readings can be large; an effect the other way counts as inactive or inconclusive.

Assay [1] addresses Cellular tumor antigen p53 (Homo sapiens) (UniProt P04637). The assay can be described thus: Primary qHTS for small molecule compounds that upregulate eGFP-tagged delta133p53alpha (in N-terminal) cells. (AID 2060322). Further: nearly all actives have a fitted effect of over 75% in size. Further: potency means the concentration at half of the fitted maximal effect.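 On activation: series mostly up to about 56 µM; 0% = DMSO vehicle and 100% = reference activator.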 The note with it: NCI-H358 eGFP-delta133p53alpha fluorescence, 24 h; activation: stronger effect = higher value. The method in brief: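 NCI-H358 cells pre-induced 24 h with 10 ng/ml doxycycline to express N-terminal eGFP-delta133p53alpha, then dosed 24 h at 37C without doxycycline; fixed, Hoechst-stained, GFP intensity by laser scanning cytometry, normalized to DMSO (0%) and 57.5 uM 5-azacytidine (100%).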

Assay [2] has as its target Aldehyde dehydrogenase, mitochondrial (Homo sapiens) (UniProt P05091). The assay can be described thus: qHTS for Inhibitors of the Aldehyde Dehydrogenase Family (ALDH2) Primary screen (AID 2061308;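 further: plate controls were vehicle for no effect and reference inhibitor for full effect; nearly all actives have a fitted effect of over 55% in size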). (In qHTS, concentration-response curves come from the screen itself.)
The target in assay [3] is Retinaldehyde dehydrogenase 3 (Homo sapiens) (UniProt P47895). The assay can be described thus: qHTS for Inhibitors of the Aldehyde Dehydrogenase Family (ALDH1A3) Validation screen (AID 2061312). Further: nearly all actives have a fitted effect of over 45% in size. Further: potency means the concentration at half of the fitted maximal effect. On activity change, negative = inhibition: on the % scale 0 is the no-effect control and ±100 the full control effect.
The target is the same in assay [4]. The assay can be described thus: qHTS for Inhibitors of the Aldehyde Dehydrogenase Family (ALDH1A3) Primary screen (AID 2061315).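 Further: plate controls were DMSO vehicle for no effect and reference inhibitor for full effect.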
The nature of assay [5]: BET inhibitor-based combinations targeting novel dependencies in MECOM-rearranged (r) AML: SET-2 cell line (AID 2202231). Further: nearly all actives have a fitted effect of over 35% in size. Further: potency means the concentration at half of the fitted maximal effect.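 On viability: plate controls were DMSO treated cells for no effect and wells without cells for full effect.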 To be noted: SET-2 AML cells viability, CellTiter-Glo luminescence, 48 h; viability: stronger effect = lower value, concentration not given here. The method in brief: (§1)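 500 cells/well; 11-pt dose curve; 48 h, standard incubator; CellTiter-Glo luminescence after 15 min RT; DMSO/empty-well normalization; AUC plus Z-AUC (mean-centered within each line).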
On the technique in general: In ATP-based viability assays light output follows the ATP content of the culture.

The nature of assay [6]: BET inhibitor-based combinations targeting novel dependencies in MECOM-rearranged (r) AML: OCI-AML3 cell line (AID 2202232). Further: nearly all actives have a fitted effect of over 35% in size. Further: potency means the concentration at half of the fitted maximal effect. To be noted: Potency: OCI-AML3 viability. The method in brief:
as §1

The nature of assay [7]: BET inhibitor-based combinations targeting novel dependencies in MECOM-rearranged (r) AML: HNT-34 cell line (AID 2202234). Further: nearly all actives have a fitted effect of over 35% in size. Further: potency means the concentration at half of the fitted maximal effect. In short, it runs like this: (§2)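 Cells were plated at 500 per well and exposed to each drug across an 11-point dose range for 48 hr at standard incubator conditions. Viability was read by CellTiter-Glo luminescence, and activity was expressed as AUC and per-cell-line Z-transformed AUC.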

A short description of assay [8]: BET inhibitor-based combinations targeting novel dependencies in MECOM-rearranged (r) AML: UCSD-AML1 cell line (AID 2202235). Further: nearly all actives have a fitted effect of over 40% in size. Further: potency means the concentration at half of the fitted maximal effect. In short, it runs like this: as §2
A short description of assay [9]: BET inhibitor-based combinations targeting novel dependencies in MECOM-rearranged (r) AML: AML-191 cell line (AID 2202236; further: nearly all actives have a fitted effect of over 35% in size; further: potency means the concentration at half of the fitted maximal effect). The method in brief: as §1
Assay [10] can be described thus: BET inhibitor-based combinations targeting novel dependencies in MECOM-rearranged (r) AML: AML-194 cell line (AID 2202237; further: nearly all actives have a fitted effect of over 40% in size; further: potency means the concentration at half of the fitted maximal effect). In short, it runs like this:
as §1

The nature of assay [11]: BET inhibitor-based combinations targeting novel dependencies in MECOM-rearranged (r) AML: MV-4-11 cell line (AID 2202233). Further: nearly all actives have a fitted effect of over 45% in size. Further: potency means the concentration at half of the fitted maximal effect. The method in brief: as §2

Chain of Cellular tumor antigen p53 (Homo sapiens) (P04637 whole entry, looked up): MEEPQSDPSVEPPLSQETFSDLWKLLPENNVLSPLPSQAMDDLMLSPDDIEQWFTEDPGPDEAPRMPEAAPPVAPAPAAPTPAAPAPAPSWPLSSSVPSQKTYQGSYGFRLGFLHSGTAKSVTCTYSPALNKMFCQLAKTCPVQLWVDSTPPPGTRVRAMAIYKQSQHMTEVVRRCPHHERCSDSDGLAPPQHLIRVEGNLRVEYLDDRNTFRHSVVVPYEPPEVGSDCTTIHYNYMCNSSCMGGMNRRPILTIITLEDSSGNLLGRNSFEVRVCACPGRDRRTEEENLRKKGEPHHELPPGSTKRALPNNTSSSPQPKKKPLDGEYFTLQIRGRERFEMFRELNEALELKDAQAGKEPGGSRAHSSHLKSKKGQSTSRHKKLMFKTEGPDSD

In general, viability refers to a read-out of living cells in per cent, often relative to untreated cells. `C[C@]12CC[C@H](O)CC1=CCC1C2CC[C@]2(C)C(n3cnc4ccccc43)=CCC12` (some centres undefined): the activation in [1] is 20.1% and 28.6%. The Potency result in assay [2], in assay [3], in [4], in [6], in [7] and in [8] was “inactive” throughout. Further, the Potency result in assay [10] was “inactive”. For the same molecule, the viability in assay [5] was 118%. Also, the Potency in assay [9] is 18.6 µM (active).

Regarding `CC(C)(C)OC(=O)N[C@H]1CCCCCC=C[C@@H]2C[C@@]2(C(=O)NS(=O)(=O)C2CC2)NC(=O)[C@@H]2C[C@@H](OC(=O)N3Cc4cccc(F)c4C3)CN2C1=O`, the activation in [1] was 5.4%. The Potency result in assay [2], in assay [3], in assay [4], in assay [7] and in assay [8] was “inactive” each time. Further, the viability in [5] was 102%.

With `OC(c1ccc(-c2ccc(CN3CCN(Cc4ccncc4)CC3)cc2)c(F)c1)(C(F)(F)F)C(F)(F)F`, the activation in [1] is -11%. Also, the Potency entry in assay [2], in assay [3], in assay [4], in assay [7], in [8] and in [10] was “inactive” each time. Further, in assay [5], the viability was 101%. In addition, the Potency in assay [11] was 8.33 µM (active); in assay [9] it was 9.34 µM (active).

For `COCCOc1ccc(N2CCN(CCn3ncc4c3nc(N)n3nc(-c5ccco5)nc43)CC2)cc1`, the activation in [1] is 6.21%. Further, the Potency result in [2], in assay [3], in assay [4], in assay [6], in assay [7] and in [8] was “inactive” in each case. For the same molecule, the Potency result in assay [9] and in assay [10] was “inactive” each time. Also, in assay [5], the viability is 113%.

On to `Cc1csc(NC(=O)c2sc3nc4c(c(C(F)(F)F)c3c2N)CCC4)n1`, for which, in [1], the activation was -4.78%. Moreover, the Potency entry in assay [2], in assay [3], in assay [4], in [11], in [7] and in assay [8] was “inactive” throughout. Also, the Potency result in assay [9] and in assay [10] was “inactive” in each case. In addition, the viability in [5] is 97.5%.

For `CC(=O)c1cnc2ccc(-c3cc(Cl)c(O)c(Cl)c3)nc2c1NC1CCC(CN(C)C)CC1` (centres undefined), the Potency in assay [1] is 153 nM (active) and 195 nM (active); in [5], 0.0605 µM (active); in assay [6], 0.121 µM (active); in assay [7], 0.0481 µM (active); in assay [9], 0.0481 µM (active); in assay [10], 0.0605 µM (active). In addition, the activity change, negative = inhibition in [2] was 21.4% [at 11.2 µM]; in assay [3], 24.3% [at 20.1 µM]; in assay [4], 9.88% [at 11.2 µM].

For `CC1(C)CCC(c2ccc(Cl)cc2)=C(CN2CCN(c3ccc(C(=O)NS(=O)(=O)c4ccc(N[C@H](CCN5CCOCC5)CSc5ccccc5)c(S(=O)(=O)C(F)(F)F)c4)cc3)CC2)C1`, the Potency in assay [1] was 26.9 µM (active); in assay [5], 1.32 µM (active); in assay [11], 0.332 µM (active); in assay [7], 0.468 µM (active); in assay [8], 1.05 µM (active); in assay [9], 0.742 µM (active). In addition, in assay [10], the Potency was 0.833 µM (active). In addition, the Potency result in assay [2], in [3] and in assay [4] was “inactive” throughout.

For `Cn1cncc1C(N)(c1ccc(Cl)cc1)c1ccc2c(c1)c(-c1cccc(Cl)c1)cc(=O)n2C` (centres undefined), the Potency is 26.9 µM (active) in [1]; 14.8 µM (active) in assay [5]; 5.25 µM (active) in assay [11]; 0.372 µM (active) in [8]; 4.17 µM (active) in assay [9]; 20.9 µM (active) in assay [10]. The Potency result in [2], in [3] and in [4] was “inactive” throughout.

`C[C@H](NC(=O)Cc1cc(F)cc(F)c1)C(=O)N[C@@H]1C(=O)N(C)c2ccccc2-c2ccccc21`: in assay [1], the activation is 27.1% and -2.39%. For the same molecule, the Potency result in assay [2], in assay [3], in assay [4], in [11], in [7] and in [8] was “inactive” each time. Moreover, the Potency entry in assay [9] and in assay [10] was “inactive” in each case. In addition, the viability in [5] was 121%.

Turning to `CC1(C)Cc2c(-c3ccccc3)c(-c3ccc(Cl)cc3)c(CC(=O)O)n2C1`, the activation in assay [1] was -18.1% and -12.4%. For the same molecule, the Potency result in assay [2], in assay [3], in [4], in assay [9] and in assay [10] was “inactive” each time. For the same molecule, the viability in assay [5] is 104%. In assay [11], the Potency was 23.5 µM (active).

For the molecule `CCNC(=O)CCC/C=C\C[C@@H]1[C@@H](/C=C/C(O)CCc2ccccc2)[C@@H](O)C[C@@H]1O` (some centres undefined), the activation in assay [1] was -11.9%. In addition, the Potency result in assay [2], in [3], in assay [4], in [11], in assay [7] and in assay [8] was “inactive” each time. The Potency result in assay [9] and in assay [10] was “inactive” each time. Moreover, in [5], the viability was 121%.

As to `CN1CC[C@@H](NC(=O)Nc2ccc(C#N)cc2)C[C@@H]1c1nc2ccccc2[nH]1`, in [1], the activation is -0.477%. In addition, the Potency result in [2], in [4], in [6], in assay [8], in assay [9] and in [10] was “inactive” each time. Also, in assay [3], the Potency is 3.98 µM (active). In addition, the viability in assay [5] is 117%.

With `C[C@H]1CN(C[C@H](Cc2ccccc2)C(=O)NCC(=O)O)CC[C@@]1(C)c1cccc(O)c1`, in [1], the activation was 7.64%. Further, the Potency result in assay [2], in assay [3], in assay [4], in assay [11], in [7] and in assay [8] was “inactive” in each case. In addition, the Potency result in assay [9] and in assay [10] was “inactive” in each case. Besides, the viability in assay [5] is 120%.

As to `CCCCc1oc2ccc(NS(C)(=O)=O)cc2c1C(=O)c1ccc(OCCCN(CCCC)CCCC)cc1`, the activation in assay [1] was 2.56%. Besides, the Potency entry in assay [2], in assay [3] and in assay [4] was “inactive” in each case. The Potency in assay [5] was 18.6 µM (active); in [11], 10.5 µM (active); in assay [8] it was 10.5 µM (active); in assay [9] it was 10.5 µM (active); in assay [10] it was 10.5 µM (active).

`Cc1cc(C(=O)N2CCN(c3cccc(Cl)c3)CC2)n(-c2ccccc2)n1`: the activation in assay [1] was -1.43%. Also, the Potency entry in [2], in assay [3] and in [4] was “inactive” each time. In addition, the Potency in [5] was 9.34 µM (active); in assay [6] it was 4.17 µM (active); in assay [11] it was 3.72 µM (active); in [10], 2.63 µM (active).
